Only some compounds are listed: those with a hit (about 19% of all), similar ones and a draw of the others.
DT40 TDP1 no CPT – qHTS for Inhibitors of human tyrosyl-DNA phosphodiesterase 1 (TDP1): qHTS in cells in absence of CPT; DT40 Tdp1-/- hTDP1 cells, no CPT, ATP luminescence, 48 h; Potency, µM (top dose mostly 46.2 µM), for the others: at the highest dose activity change, negative = growth inhibition, usual class: inhibitors; 15% of 420,000 active; note: potency is the fitted concentration of half-maximal effect; nearly all actives have a fitted effect of over 55% in size
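Chicken DT40 Tdp1-/- cells complemented with human TDP1, screened without camptothecin (DMSO vehicle only), 400 cells/well. Compounds pin-transferred, cells incubated at 37 °C for at least 48 hr. Growth read as ATP-dependent luminescence (CellTiter-Glo, 30 min at RT).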
HT1080-NT tox – kills 2HG-producing HT-1080-NT fibrosarcoma cells; HT-1080-NT fibrosarcoma viability, CellTiter-Glo ATP luminescence, 48 h; Potency, µM (top dose mostly 46.1 µM), for the others: at the highest dose activity, negative = less viability, usual class: cytotoxic; 1.6% of 360,000 active; AID 686970;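 note: NT is the 2HG producing partner of a matched IDH1 knockdown line; potency is the fitted concentration of half-maximal effect; 0% = DMSO-treated cells and -100% = media-only wells without cells; nearly all actives have a fitted effect of over 55% in size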
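Read-out is CellTiter-Glo luminescence after 10 minutes at room temperature, following 48 hours' compound treatment of HT-1080-NT cells (750 cells/well, RPMI, 5% FBS, 37 degrees C).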
IL-1B inflam inh – blocks inflammasome-driven IL-1 beta release. activity change, % at 57.5 µM. 4.7% of 360,000 active. THP-1 LPS/ATP IL-1B secretion, AlphaLISA, 16 h; hits give low values; in the data active = activity change below about -50%; inconclusive = mostly about -30% to -49%
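THP-1 cells pretreated 1 hr with compounds (up to 57.5 uM final), then stimulated with LPS (250 ng/mL final) plus ATP (1.25 mM final); secreted IL-1B measured by AlphaLISA after 16 hr, decreased signal indicating inhibition.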
HT1080 IDH1KD tx – HT-1080 IDH1 knockdown cell toxicity (counter line); Potency, µM (series often up to 46.1 µM), for the others: at the top dose activity, negative = toxicity, hits mostly cytotoxic; HT-1080 IDH1 knockdown viability, ATP luminescence, 48 h; 2% of 360,000 active;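 note: potency is the fitted concentration of half-maximal effect; 0% = DMSO wells and -100% = cell-free medium wells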
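After a 2 h attachment period, IDH1KD HT-1080 cells took pin-transferred compound for 48 h at 37 °C; ATP-based luminescence after 10 min room-temperature reagent incubation reported viability.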
DT40 TDP1 CPT – growth inhibition of DT40 Tdp1-/-;hTDP1 cells with camptothecin (screen for TDP1 inhibitors); chicken DT40 Tdp1-/-;hTDP1 cells + 20 nM CPT, ATP luminescence, 48 h; Potency, µM (titrated, usually from 46.2 µM), for the others: at the highest dose activity change, negative = growth inhibition, usual class: inhibitors; 12% of 420,000 active; note: potency is the fitted concentration of half-maximal effect; nearly all actives have a fitted effect of over 55% in size
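Chicken DT40 Tdp1-/- cells stably complemented with human TDP1 were seeded at 400 cells/well in medium containing 20 nM camptothecin, exposed to pin-transferred compounds, and grown at 37 °C for at least 48 hr. Viability was read as ATP luminescence.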
uPA surface inh – cell surface uPA generation inhibition. cell surface uPA generation assay, qHTS. Potency, µM (series often up to 38.3 µM), for the others: at the top dose activity change, negative = inhibition, actives largely listed as inhibitors. 0.31% of 330,000 active. AID 540303; active = well fitted inhibition curve with a large enough effect; inconclusive = small, poorly fitted or top-dose-only effect; inactive = no such curve, though single readings can be large or run the other way; tested in mouse RAW 264.7 cells; note: potency is the fitted concentration of half-maximal effect; nearly all actives have a fitted effect of over 55% in size
The depositor's hits bear a star; i = inactive; ? = inconclusive; nt = not tested or not shown; [ ] = another dose, or the depositor's remark. Unless noted, calls come from the whole dose curve; as a rule, active = well fitted curve in the direction sought with a large enough effect; inconclusive = small, poorly fitted or top-dose-only effect, or another doubt; inactive = no such curve, though single readings can be large; an effect the other way counts as inactive or inconclusive. Unless noted, % is set by controls: 0 for no effect and ±100 for the full control effect.

SMILES	DT40 TDP1 no CPT	HT1080-NT tox	IL-1B inflam inh	HT1080 IDH1KD tx	DT40 TDP1 CPT	uPA surface inh
O=C(CCn1c(=O)c2cccn2c2cccnc21)N1CCN(c2ccc(Cl)cc2)CC1	13µM*	nt	nt	nt	10µM*	nt
Cc1ccc(NC(=O)N2CCN(c3nnc(C)c4c(C)n(-c5ccccc5)nc34)CC2)c(Cl)c1	-21%	nt	nt	nt	-15%	nt
O=C(CNc1cccc2ccccc12)N/N=C/c1ccc[nH]1	-12%	-4%	-25	?	9%	-16%
COc1ccccc1C1=Nn2c(nnc2C2CCCCC2)SC1	-28%	-2%	?	-16%	-30%	-5%
Cc1ccc(NC(=O)c2nc[nH]c2C(=O)NCCCCCNC(=O)OC(C)(C)C)cc1	16µM*	?	-62*	-28%	?	-1%
COc1ccc(-c2nc3ncccc3o2)cc1NC(=O)c1cccs1	15µM*	6%	-6	12%	-20%	-1%
COc1cc(=O)n2c(c1C(=O)NCc1ccco1)CCN(C(=O)c1ccccc1-c1ncc[nH]1)CC2	-2%	nt	nt	nt	22%	nt
O=C(N/N=C/C(Br)=C/c1ccccc1)c1cccs1	18µM*	-23%	?	?	16µM*	-11%
O=c1[nH]c2cc(F)ccc2c2ccc(F)cc12	-19%	7%	13	-18%	?	9%
CC(C)CCNC(=O)Cn1nc(N2CCN(c3ccccc3)CC2)ccc1=O	-18%	nt	nt	nt	-4%	nt
Cn1c(OCc2ccc3c(c2)OCO3)nc2c1c(=O)n(Cc1cccc(Cl)c1)c(=O)n2C	10µM*	5%	17	3%	?	4%
COc1ccc(N(CC(=O)N2CCN(c3ccc(F)cc3)CC2)S(=O)(=O)c2c(C)noc2C)cc1	?	-4%	-1	4%	26µM*	-5%
COc1cccc2c1OCC(C(=O)OCc1cccnc1)=C2	-3%	4%	-53*	6%	4%	-2%
CC(C)C(=O)NC(C)C(c1cccs1)N1CCN(c2ccccc2)CC1 (configuration not stated)	21µM*	14%	0	10%	?	8%
NC(=O)c1nc(-c2ccc(F)c(F)c2)nc2c1[nH]c(=O)n2-c1cccc(Cl)c1	-17%	nt	nt	nt	?	nt
CC1Cc2ccccc2C[N+]1(C)CC(=O)c1cccc([N+](=O)[O-])c1 (configuration not stated)	?	nt	nt	nt	-27%	nt
Cc1ccc(S(=O)(=O)N2CCCCC2CCNC(=O)C(=O)NCc2ccncc2)cc1 (configuration not stated)	?	2%	1	-11%	?	-3%
COc1cc(C(=O)Nc2ccc(NC(=O)c3ccccc3Cl)nc2)cc(OC)c1OC	?	-13%	-15	-20%	?	4%
O=C(CN(c1ccccc1)S(=O)(=O)c1ccc(F)cc1)NCc1cccs1	-16%	2%[9.24 µM]	9	-1%	-20%	3%
O=C(COC(=O)Cc1n[nH]c(=O)c2ccccc12)Nc1ccc(Cl)cn1	2%	-7%	68	-3%	-22%	-18%
Cc1ccc(S(=O)(=O)N(C)c2ccc(OCC(=O)Nc3ccc(C(=O)N(C)C)cc3)cc2)cc1C	18µM*	1%	11	0%	?	-3%
O=C1CCCCC1(CCc1ccncc1)CCc1ccncc1	12µM*	-3%	-16	-4%	18µM*	-5%
O=C(CNC(=S)N(Cc1ccccc1)Cc1ccccc1F)NCCc1ccc(Cl)cc1	?	16µM*	nt	16µM*	23µM*	2%
CS(=O)(=O)Nc1cccc(C2=NN(C(=O)c3ccc(F)cc3)C(c3cccs3)C2)c1 (configuration not stated)	?	-22%	-10	-27%	?	?
COc1c(Br)cc(Br)cc1/C=N/NC(=O)c1cccnc1	?	-18%	44	?	18µM*	?
SMILES	DT40 TDP1 no CPT	HT1080-NT tox	IL-1B inflam inh	HT1080 IDH1KD tx	DT40 TDP1 CPT	uPA surface inh
O=C(C1CCN(S(=O)(=O)Cc2ccccc2)CC1)N1CCN(c2ccccc2F)CC1	-27%	nt	nt	nt	?	nt
CCN(CC)CCCNC1=C(Cl)C(=O)c2ccccc2C1=O	4.1µM*	?	-110*	21µM*	3.3µM*	-15%
C[C@]12CC[C@@H]3c4ccc(O)cc4CC[C@H]3[C@@H]1CC[C@@H]2O	23µM*	?	24	?	?	-24%
COc1ccc(CN(C)C(=O)c2ccc(NS(=O)(=O)c3ccc(F)cc3)cc2)c(OC)c1OC	?	2%	i	-13%	?	0%
O=C(C1CC1)N1N=C(C2CCCCC2)CC1(O)C(F)(F)F (configuration not stated)	-6%	-14%	13	-18%	14%	4%
COc1ccc(NC(=O)c2oc3ccccc3c2CSC)cc1S(=O)(=O)N1CCOCC1	-3%	15%	-4	11%	11%	3%
COc1ccc(C=C2SC(=O)NC2=O)cc1OC	16µM*	-14%	-5	-23%	?	-8%
O=C(NCCC1=CCCCC1)C(=O)NCC(c1ccco1)N1CCN(c2ccccc2F)CC1 (configuration not stated)	?	13%	2	2%	?	-3%
COc1ccccc1NC(=O)CN(Cc1ccco1)C(=O)c1ccc(-n2nc(C)cc2C)cc1	16µM*	7%	-4	2%	?	nt
COC(=O)/C=C/c1ccc2c(c1)OCO2	1%	-22%	-14	-5%	-6%	-1%
COc1ccc(OC)c(NC(=O)Nc2nnc(N3CCCCC3C)s2)c1 (configuration not stated)	?	-26%	-11	?	?	3%
Cc1ccc(NC(=O)C2(C)CCN2CCc2ccccc2)cc1 (configuration not stated)	?	-22%	0	-10%	?	nt
C[C@H]1CN([C@@H](C)CO)C(=O)CCCn2cc(nn2)CO[C@@H]1CN(C)C(=O)Nc1ccc2c(c1)OCCO2	-5%	0%	7	0%	6%	nt
COC(=O)CC1N(S(=O)(=O)c2ccc(C)cc2)c2ccccc2C1(C(=O)OC)C(=O)OC (configuration not stated)	?	3%	21	3%	26µM*	nt
O=c1c(S(=O)(=O)c2ccccc2)cn(Cc2ccc(F)cc2)c2cc(N3CCCC3)c(F)cc12	-9%	nt	nt	nt	-2%	nt
CCn1c(N2CCN(CC(=O)c3c(C)n(C)c4ccccc34)CC2)nc2c1c(=O)[nH]c(=O)n2C	?	-18%	-71*	-14%	?	-1%
O=C(O)c1cc(N(Cc2ccccc2O)Cc2cc(O)ccc2O)ccc1O	21µM*	nt	nt	nt	?	nt
CCc1ccc(Cn2c(CNS(=O)(=O)c3ccc4c(c3)CCCC4)nc3cccnc32)cc1	16µM*	nt	nt	nt	?	nt

Compound activity deposited in PubChem by National Center for Advancing Translational Sciences (NCATS).
